A short description of assay [1]: NCI Yeast Anticancer Drug Screen. Data for the rad50 strain (AID 155).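 Also: 0% = growth of vehicle-only cultures of the same strain.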 As to conditions: S. cerevisiae rad50 strain growth inhibition, stronger effect = higher value. In outline:
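Relative growth inhibition (compound vs vehicle) was measured in yeast with a defined repair-gene alteration.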

Assay [2] in a line: NCI Yeast Anticancer Drug Screen. Data for the mec2-1 strain (AID 157). As to conditions: S. cerevisiae mec2-1 strain, stronger effect = higher value. In outline:
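Compounds were applied to mec2-1 yeast cells. Their growth was then compared with that of vehicle-treated cultures to give growth inhibition.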

Assay [3] is described as follows: NCI Yeast Anticancer Drug Screen. Data for the sgs1 mgt1 strain (AID 161).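 Also: 0% = growth of cultures given vehicle only.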 As to conditions: S. cerevisiae sgs1 mgt1 strain, stronger effect = higher value. Put shortly: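 Compounds are added to genetically altered yeast, and growth is compared with cultures given vehicle alone to give percent inhibition.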
Assay [4] is described as follows: NCI Yeast Anticancer Drug Screen. Data for the cln2 rad14 strain (AID 165).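 Also: 0% = growth equal to vehicle treated cultures.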 The note with it: S. cerevisiae cln2 rad14 strain, stronger effect = higher value. Put shortly:
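Strain: cln2 rad14 yeast, altered in cell cycle control and DNA damage repair. Read-out: growth inhibition vs vehicle.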

A short description of assay [5]: NCI Yeast Anticancer Drug Screen. Data for the bub3 strain (AID 167). As to conditions: S. cerevisiae bub3 mutant strain, stronger effect = higher value. Put shortly: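 Screening used yeast with an engineered genetic alteration affecting cell cycle control. Compound-exposed cultures were compared with vehicle cultures, and reduced growth was taken as inhibition.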
A short description of assay [6]: NCI Yeast Anticancer Drug Screen. Data for the mlh1 rad18 strain (AID 175). As to conditions: S. cerevisiae mlh1 rad18 strain growth inhibition, stronger effect = higher value. In outline: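 A repair-deficient yeast strain is exposed to test compound, and growth is scored relative to vehicle-treated controls.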
Where [7] appears, read: at 5.0 µM (retest, dose inferred, filed as 0.5).
Where [8] appears, read: at 50.0 µM (retest, dose inferred, filed as 5.0).

Compounds without any hit were thinned out: in the full panel of roughly 79,000, 15% have a hit. Values without a mark were called inactive. Calls of active or inactive are those of the source. Rule as the data show it: active = growth inhibition above about 70%; inactive = the rest.

Consider `Cc1ccc(NC(=O)Cc2nc3ccccc3s2)c(C)c1`, for which the growth inhibition is 7% in assay [1] (setting [7]); 99% (active) in assay [1] (setting [8]); 98.7% (active) in assay [1] (at 50.0 µM); 9% in assay [2] (setting [7]); 98% (active) in assay [2] (setting [8]); 99.3% (active) in assay [2] (at 50.0 µM). The growth inhibition in assay [3] (setting [7]) was 20%; in assay [3] (setting [8]), 99% (active); in assay [3] (at 50.0 µM), 99.5% (active); in assay [4] (setting [7]), 6%; in assay [4] (setting [8]) it was 91% (active); in assay [4] (at 50.0 µM), 95.7% (active). Moreover, the growth inhibition in assay [5] (setting [7]) was 29%; in assay [5] (setting [8]) it was 99% (active); in assay [5] (at 50.0 µM), 99% (active); in assay [6] (setting [7]), 14%; in assay [6] (setting [8]), 99% (active); in assay [6] (at 50.0 µM), 99% (active).
As for `O=C([O-])C[n+]1c(/C=C/c2ccccc2)ccc2ccccc21`, the growth inhibition in assay [1] (setting [7]) is -2%; in assay [1] (setting [8]), 69%; in assay [1] (at 50.0 µM), 37.1%; in assay [2] (setting [7]), -3%; in assay [2] (setting [8]), 87% (active); in assay [2] (at 50.0 µM), 5.35%. In addition, the growth inhibition in assay [3] (setting [7]) was -6%; in assay [3] (setting [8]) it was 92% (active); in assay [3] (at 50.0 µM), 28.9%; in assay [4] (setting [7]), -3%; in assay [4] (setting [8]), 85% (active); in assay [4] (at 50.0 µM), 13.9%. The growth inhibition is 2% in assay [5] (setting [7]); 84% (active) in assay [5] (setting [8]); 6.8% in assay [5] (at 50.0 µM); 0% in assay [6] (setting [7]); 94% (active) in assay [6] (setting [8]); 32.3% in assay [6] (at 50.0 µM).
On to `CCCCCCCCCCCCCCCCC#N`, for which the growth inhibition in assay [1] (setting [7]) was -6%; in assay [1] (setting [8]), -8%; in assay [1] (at 50.0 µM), 50.4%; in assay [2] (setting [7]), -2%; in assay [2] (setting [8]), -4%; in assay [2] (at 50.0 µM), -7.4%. Also, the growth inhibition in assay [3] (setting [7]) is 0%; in assay [3] (setting [8]) it was -4%; in assay [3] (at 50.0 µM), 52.1%; in assay [4] (setting [7]), 2%; in assay [4] (setting [8]), 0%; in assay [4] (at 50.0 µM), 16.2%. For the same compound, the growth inhibition in assay [5] (setting [7]) was -3%; in assay [5] (setting [8]), -9%; in assay [5] (at 50.0 µM) it was 52.2%; in assay [6] (setting [7]), -5%; in assay [6] (setting [8]), -5%; in assay [6] (at 50.0 µM), 24.1%.
With `NC1=NC(c2ccccc2)CC(c2cc(Cl)cc(Br)c2O)=N1` (stereo not given), the growth inhibition in assay [1] (setting [7]) was 0%; in assay [1] (setting [8]), 25%; in assay [1] (at 50.0 µM) it was 35.1%; in assay [2] (setting [7]), -3%; in assay [2] (setting [8]), 19%; in assay [2] (at 50.0 µM), 13.4%. The growth inhibition is -1% in assay [3] (setting [7]); 42% in assay [3] (setting [8]); 10.7% in assay [3] (at 50.0 µM); 0% in assay [4] (setting [7]); 22% in assay [4] (setting [8]); 16.2% in assay [4] (at 50.0 µM). Also, the growth inhibition was -1% in assay [5] (setting [7]); 34% in assay [5] (setting [8]); -0.8% in assay [5] (at 50.0 µM); -3% in assay [6] (setting [7]); 46% in assay [6] (setting [8]); 28.9% in assay [6] (at 50.0 µM).
For the compound `CCOP(=O)(OCC)/C(C#N)=C/c1coc2cc(C)cc(C)c2c1=O`, the growth inhibition in assay [1] (setting [7]) was 19%; in assay [1] (setting [8]) it was 99% (active); in assay [1] (at 50.0 µM) it was 86.7% (active); in assay [2] (setting [7]), -7%; in assay [2] (setting [8]), 100% (active); in assay [2] (at 50.0 µM), 91.9% (active). Besides, the growth inhibition in assay [3] (setting [7]) was -10%; in assay [3] (setting [8]), 99% (active); in assay [3] (at 50.0 µM), 78% (active); in assay [4] (setting [7]), 0%; in assay [4] (setting [8]), 99% (active); in assay [4] (at 50.0 µM) it was 59%. Also, the growth inhibition in assay [5] (setting [7]) was -9%; in assay [5] (setting [8]) it was 98% (active); in assay [5] (at 50.0 µM) it was 87.2% (active); in assay [6] (setting [7]), 26%; in assay [6] (setting [8]) it was 99% (active); in assay [6] (at 50.0 µM), 82.2% (active).
Turning to `Cc1c2ccncc2c(C)c2c1sc1ccccc12`, the growth inhibition in assay [1] (setting [7]) is 83% (active); in assay [1] (setting [8]), 94% (active); in assay [1] (at 50.0 µM), 89.5% (active); in assay [2] (setting [7]), 38%; in assay [2] (setting [8]), 96% (active); in assay [2] (at 50.0 µM), 90% (active). In addition, the growth inhibition is 43% in assay [3] (setting [7]); 94% (active) in assay [3] (setting [8]); 88.8% (active) in assay [3] (at 50.0 µM); 32% in assay [4] (setting [7]); 95% (active) in assay [4] (setting [8]); 88.8% (active) in assay [4] (at 50.0 µM). Also, the growth inhibition is 55% in assay [5] (setting [7]); 95% (active) in assay [5] (setting [8]); 84.5% (active) in assay [5] (at 50.0 µM); 77% (active) in assay [6] (setting [7]); 91% (active) in assay [6] (setting [8]); 83.3% (active) in assay [6] (at 50.0 µM).
`O=c1c2cccc3cccc(c4oc5c6cccc7cccc(c(=O)c5c14)c76)c32`: the growth inhibition is 16% in assay [1] (setting [7]); 92% (active) in assay [1] (setting [8]); 95.5% (active) in assay [1] (at 50.0 µM); 13% in assay [2] (setting [7]); 97% (active) in assay [2] (setting [8]); 88.5% (active) in assay [2] (at 50.0 µM). The growth inhibition was 15% in assay [3] (setting [7]); 97% (active) in assay [3] (setting [8]); 97.2% (active) in assay [3] (at 50.0 µM); 13% in assay [4] (setting [7]); 88% (active) in assay [4] (setting [8]); 93.9% (active) in assay [4] (at 50.0 µM). Moreover, the growth inhibition in assay [5] (setting [7]) is 37%; in assay [5] (setting [8]), 94% (active); in assay [5] (at 50.0 µM) it was 96.3% (active); in assay [6] (setting [7]) it was 17%; in assay [6] (setting [8]), 97% (active); in assay [6] (at 50.0 µM), 98.9% (active).
`CCc1nc(N)nc(N)c1-c1ccc(NCCc2ccccc2)c([N+](=O)[O-])c1`: the growth inhibition in assay [1] (setting [7]) is 13%; in assay [1] (setting [8]), 16%; in assay [1] (at 50.0 µM), 25.9%; in assay [2] (setting [7]), 9%; in assay [2] (setting [8]), 8%; in assay [2] (at 50.0 µM) it was -2.75%. For the same compound, the growth inhibition was 17% in assay [3] (setting [7]); 19% in assay [3] (setting [8]); 5.15% in assay [3] (at 50.0 µM); 7% in assay [4] (setting [7]); 6% in assay [4] (setting [8]); 9.75% in assay [4] (at 50.0 µM). Besides, the growth inhibition was 13% in assay [5] (setting [7]); 15% in assay [5] (setting [8]); 14.4% in assay [5] (at 50.0 µM); 7% in assay [6] (setting [7]); 19% in assay [6] (setting [8]); 24.9% in assay [6] (at 50.0 µM).
Consider `O=[N+]([O-])c1ccc(-c2nc(/C=N/N3CCCCC3)cs2)o1`, for which the growth inhibition in assay [1] (setting [7]) is 12%; in assay [1] (setting [8]), 57%; in assay [1] (at 50.0 µM), 69.7%; in assay [2] (setting [7]) it was 1%; in assay [2] (setting [8]), 26%; in assay [2] (at 50.0 µM), 43.5%. In addition, the growth inhibition in assay [3] (setting [7]) is 17%; in assay [3] (setting [8]), 76% (active); in assay [3] (at 50.0 µM), 84.5% (active); in assay [4] (setting [7]), -7%; in assay [4] (setting [8]) it was 32%; in assay [4] (at 50.0 µM) it was 42.4%. Besides, the growth inhibition in assay [5] (setting [7]) was -1%; in assay [5] (setting [8]), 3%; in assay [5] (at 50.0 µM), 15.2%; in assay [6] (setting [7]) it was 16%; in assay [6] (setting [8]), 64%; in assay [6] (at 50.0 µM), 66.5%.
`CN(C)CCCNc1cc(/C=C/c2ccc([N+](=O)[O-])cc2)nc2ccccc12`: the growth inhibition in assay [1] (setting [7]) is -6%; in assay [1] (setting [8]) it was 70% (active); in assay [1] (at 50.0 µM), 80.8% (active); in assay [2] (setting [7]) it was -3%; in assay [2] (setting [8]), 38%; in assay [2] (at 50.0 µM), 68.5%. Further, the growth inhibition in assay [3] (setting [7]) is -2%; in assay [3] (setting [8]), 60%; in assay [3] (at 50.0 µM), 86.3% (active); in assay [4] (setting [7]), -4%; in assay [4] (setting [8]), 64%; in assay [4] (at 50.0 µM) it was 39.1%. Besides, the growth inhibition was -6% in assay [5] (setting [7]); 45% in assay [5] (setting [8]); 60.9% in assay [5] (at 50.0 µM); -3% in assay [6] (setting [7]); 56% in assay [6] (setting [8]); 91.1% (active) in assay [6] (at 50.0 µM).

Source of the values: PubChem BioAssay (NCI).
